Only some compounds are listed: those with a hit (about 1.9% of all), similar ones and a draw of the others.
IL2 activator = qHTS of IL-2 Activators. activation, % (series mostly up to about 46 µM). 360,000 tested, 0.065% active. IL-2 activation reporter assay, cell-based qHTS; stimulated with anti-CD3/CD4/CD28 beads; in transgenic mouse T cells; in the data active = activation above about 50%; inconclusive = mostly about 30% to 49%; also: 0% is about no effect
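Readout: EGFP and DsRed signals by fluorescent plate cytometry. Unstimulated transgenic mouse T cells received compound 60 min before antibody-bead stimulation, then incubated 18 h at 37 degrees C.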
NPSR antagonist = qHTS Assay for Antagonists of the Neuropeptide S Receptor: cAMP Signal Transduction | AID 1461, 2008 | Q6W5P4 | Potency, µM (series often up to 38.3 µM), inactives show top-dose activity change, negative = inhibition, most hits filed as inhibitors | 220,000 tested, 1% active | CHO-NPSR cells, cAMP TR-FRET, antagonist mode; also: potency is read from the fitted curve at half-maximal effect; % is scaled to controls: 0 for no effect and ±100 for the full control effect; nearly all actives have a fitted effect of over 50% in size
Target sequence (Q6W5P4 whole entry, looked up): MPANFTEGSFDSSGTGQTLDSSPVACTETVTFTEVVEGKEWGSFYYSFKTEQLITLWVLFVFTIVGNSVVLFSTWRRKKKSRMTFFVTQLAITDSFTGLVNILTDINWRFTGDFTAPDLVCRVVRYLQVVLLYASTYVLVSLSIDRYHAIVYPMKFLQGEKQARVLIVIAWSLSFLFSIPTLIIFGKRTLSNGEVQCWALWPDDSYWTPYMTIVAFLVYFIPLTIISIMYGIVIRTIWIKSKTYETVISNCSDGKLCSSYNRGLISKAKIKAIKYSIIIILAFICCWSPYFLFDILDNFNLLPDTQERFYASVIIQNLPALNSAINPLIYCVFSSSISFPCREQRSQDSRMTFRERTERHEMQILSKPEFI
BRCA1 expr up = qHTS Assay to Identify Small Molecule Activators of BRCA1 Expression. MCF7-BRCA1-FFLuc reporter, luminescence, 48 h; response scale: scaled: vehicle 0%, 10 µM genistein 100%. 380,000 tested, 1.1% active. Potency, µM (highest dose often 46.1 µM), for inactives: at the highest dose activation, most hits filed as activators; also: potency is read from the fitted curve at half-maximal effect; nearly all actives have a fitted effect of over 80% in size
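MCF7-BRCA1-FFLuc, 2000 cells/well; 2 h attach, 37 °C/5% CO2; compound 48 h; luciferase substrate 15 min; luminescence end-point. Norm. to genistein 10 microM max activation and DMSO; concentration-response curves fitted.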
Giardia kill = Small Molecules that selectively kill Giardia lamblia: qHTS; 340,000 tested, 0.15% active; Giardia lamblia trophozoite viability; activity change, % at 7.66 µM, hits read low; in the data active = activity change below about -80%; inconclusive = between about -30% and that limit;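 also: parasites exposed to compound for two days anaerobically before the ATP read; % is scaled to controls: 0 for no effect and ±100 for the full control effect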
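Luminescent ATP signal served as the viability read-out, measured 15-30 min after adding ATP detection reagent to trophozoites that had been incubated with compounds for 48 hrs at 37 deg C anaerobically at 100 cells/well.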
RXFP1 agonist = qHTS Assay for Agonists of the Relaxin Receptor RXFP1. Relaxin receptor 1 (Homo sapiens), Q9HBX9. 370,000 tested, 0.3% active. Potency, µM (doses to about 57.5 µM), inactives show top-dose activation, hits mostly activators. HEK293T-RXFP1 cAMP TR-FRET, 30 min; response scale: percent of porcine relaxin response, buffer zero; also: potency is read from the fitted curve at half-maximal effect; % is scaled to controls: 0 for no effect and ±100 for the full control effect; nearly all actives have a fitted effect of over 60% in size
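Agonist response is measured as cAMP accumulation in an RXFP1-transfected HEK293T line under PDE4 inhibition. Values are scaled between buffer-only and 29 nM porcine relaxin, and EC50s come from standard Hill equation fits.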
RXFP1 antagonist = qHTS Assay for Antagonists of the Relaxin Receptor RXFP1. Relaxin receptor 1 (Homo sapiens), Q9HBX9. HEK293-RXFP1, relaxin-stimulated cAMP HTRF, 30 min; stronger effect = lower value. activity change, negative = inhibition, % at 57.5 µM. 350,000 tested, 0.59% active;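 active = activity change of -60% or lower, but not beyond a set lower limit; inconclusive = change between -60% and -40%, or beyond the set limit; inactive = change above -40%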; also: % is scaled to controls: 0 for no effect and ±100 for the full control effect
* marks the source's active call; other numbers are inactive results; [ ] = dose if it differs, or a comment. Unless noted, calls follow the shape of the dose curve; as a rule, active = well fitted curve in the direction sought with a large enough effect; inconclusive = small, poorly fitted or top-dose-only effect, or another doubt; inactive = no such curve, though single readings can be large; an effect the other way counts as inactive or inconclusive.

What do the screens show for `COc1ccc(/C=C2\CCC(C3CCCC3)C2=O)cc1` (configuration not stated)?
IL2 activator: -1; BRCA1 expr up: inconclusive; Giardia kill: -5; RXFP1 agonist: 0%; RXFP1 antagonist: -3

Results for COc1ccc(/C=N/N=C2/NC(=O)C(CC(=O)O)S2)cc1OCc1ccc(Cl)cc1 (configuration not stated) ?
IL2 activator: 1; NPSR antagonist: 9%; BRCA1 expr up: 1%; Giardia kill: 1; RXFP1 agonist: -3%; RXFP1 antagonist: -6

What do the screens show for `CCN(CC)c1cc(C)c2cc(NC(=O)/C=C/c3cc(OC)c(OC)c(OC)c3)ccc2n1`?
RXFP1 agonist: 0%; RXFP1 antagonist: 1

Results for CC(C)Oc1ccc(CNC(=O)CN2C(=O)c3cccnc3Oc3ccc(Cl)cc32)cc1 ?
RXFP1 agonist: -1%; RXFP1 antagonist: -25

How did O=C(Nc1nc(-c2cccs2)cs1)c1cccc(S(=O)(=O)N2CCCCCC2)c1 do in these assays?
IL2 activator: -3; NPSR antagonist: 10µM*; BRCA1 expr up: -51%; Giardia kill: -11; RXFP1 agonist: 3%; RXFP1 antagonist: -5

What do the screens show for `Cc1cc(C)nc(Nc2ccc(C(=O)O)cc2)n1`?
IL2 activator: 0; NPSR antagonist: -5%[46.1 µM]; BRCA1 expr up: 2.8µM*; Giardia kill: 3; RXFP1 agonist: 1%; RXFP1 antagonist: -8

What do the screens show for `CN(C)S(=O)(=O)c1ccc(-c2csc(N/N=C/c3ccc(O)cc3)n2)cc1`?
IL2 activator: -5; NPSR antagonist: 13µM*; BRCA1 expr up: -24%; Giardia kill: -2; RXFP1 agonist: -1%; RXFP1 antagonist: inconclusive

Results for O=C(CNc1cccc([N+](=O)[O-])c1)N/N=C/c1ccc([N+](=O)[O-])o1 ?
IL2 activator: -2; NPSR antagonist: -7%; BRCA1 expr up: -56%; Giardia kill: -107*; RXFP1 agonist: 0%; RXFP1 antagonist: -4

How did Clc1ccc(-c2csc3ncnc(Sc4nnnn4-c4ccccc4)c23)cc1 do in these assays?
BRCA1 expr up: -79%

Results for COc1ccc(NC(=O)Nc2ccc3oc(C)nc3c2)cc1 ?
IL2 activator: -4; NPSR antagonist: 1%; BRCA1 expr up: 2.8µM*; Giardia kill: -13; RXFP1 agonist: -1%; RXFP1 antagonist: -6

How did COC(=O)c1ccc(COc2cccc(C)c2C)cc1 do in these assays?
IL2 activator: 1; NPSR antagonist: -10%; BRCA1 expr up: 10µM*; Giardia kill: 18; RXFP1 agonist: 1%; RXFP1 antagonist: -3

How did O=[N+]([O-])c1cc2c(c(CSc3ncccn3)c1)OCOC2 do in these assays?
IL2 activator: 0; NPSR antagonist: -9%; BRCA1 expr up: 81%; Giardia kill: -7; RXFP1 agonist: 14µM*; RXFP1 antagonist: 11

What do the screens show for `O=C(COC(=O)/C=C/c1ccc([N+](=O)[O-])cc1)Nc1ccc2[nH]c(=O)[nH]c2c1`?
IL2 activator: -5; BRCA1 expr up: -25%; Giardia kill: -5; RXFP1 agonist: 0%; RXFP1 antagonist: -69*

How did N/C(=N\OC(=O)/C=C/c1ccccc1Cl)c1cccnc1 do in these assays?
IL2 activator: -2; NPSR antagonist: inconclusive; BRCA1 expr up: 4µM*; Giardia kill: 48; RXFP1 agonist: -2%; RXFP1 antagonist: -2

Results for Cc1ccc(-c2nc(Nc3ccc(N4CCOCC4)cc3)c3ccccc3n2)cc1 ?
IL2 activator: -5; NPSR antagonist: 13µM*; BRCA1 expr up: -98%; Giardia kill: -5; RXFP1 agonist: 1%; RXFP1 antagonist: 5

How did O=S(=O)(Nc1cc(Br)cc2cccnc12)c1ccccc1 do in these assays?
BRCA1 expr up: -53%; Giardia kill: 24

How did O=C1N/C(=C/c2ccc(N3CCCC3)cc2)C(=O)N1c1ccccc1 do in these assays?
IL2 activator: 157*; NPSR antagonist: -3%; BRCA1 expr up: 63%; Giardia kill: 3; RXFP1 agonist: 4%; RXFP1 antagonist: -19
